# RORgamma inh: qHTS for inhibitors of ROR gamma transcriptional activity. Drosophila S2 Gal4-RORgamma UAS-luciferase reporter, 20 h. Potency, µM (series often up to 53.6 µM), for the others: at the highest dose activity change, negative = inhibition, actives largely listed as inhibitors. 310,000 compounds, 5.4% hits; further: nearly all actives have a fitted effect of over 60% in size
# Target sequence (P51450 whole entry, looked up, the tested form may be a part): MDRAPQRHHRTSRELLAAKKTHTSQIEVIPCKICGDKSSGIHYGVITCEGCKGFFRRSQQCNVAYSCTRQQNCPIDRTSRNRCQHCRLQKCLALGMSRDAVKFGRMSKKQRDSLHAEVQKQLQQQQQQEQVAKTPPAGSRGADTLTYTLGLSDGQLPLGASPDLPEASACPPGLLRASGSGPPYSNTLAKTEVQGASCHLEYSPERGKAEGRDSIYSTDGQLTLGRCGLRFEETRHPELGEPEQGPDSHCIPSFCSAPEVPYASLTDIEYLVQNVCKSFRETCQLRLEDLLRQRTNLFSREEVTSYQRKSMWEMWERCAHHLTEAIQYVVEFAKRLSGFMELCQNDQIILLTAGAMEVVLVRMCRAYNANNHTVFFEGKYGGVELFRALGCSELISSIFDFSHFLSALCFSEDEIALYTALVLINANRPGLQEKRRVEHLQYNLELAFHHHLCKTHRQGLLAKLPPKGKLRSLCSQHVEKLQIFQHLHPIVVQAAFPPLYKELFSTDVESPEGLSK
#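 Using a luciferase readout, inhibitors were identified by reduced reporter activity in Drosophila cells coexpressing a copper-inducible Gal4–ROR gamma fusion and UAS-driven Photinus luciferase, incubated 20 hr after 700 uM copper sulfate.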
# KinaseGlo FLuc: Counterscreen for Luciferase (Kinase-Glo TM) Inhibition | Luciferin 4-monooxygenase (Photuris pensylvanica), Q27757 | Kinase-Glo luciferase, ATP luminescence, 8 min | Potency, µM (series often up to 38.3 µM), without a hit: top-dose activity change, negative = inhibition, actives largely listed as inhibitors | 200,000 compounds, 0.28% hits; further: nearly all actives have a fitted effect of over 60% in size
#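 Substrate mix (final 50 mM imidazole pH 7.2, 50 mM KCl, 7 mM MgCl2, 10 uM ATP, 0.01% Tween 20, 0.05% BSA) plus pin-tool compound, then Kinase-Glo detection mix; 8 min ambient, luminescence read.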
# Gal4-VP16 FLuc: VP16 counterscreen qHTS for inhibitors of ROR gamma transcriptional activity | Drosophila S2 Gal4-VP16 UAS-luciferase, luminescence, 20 h | Potency, µM (top dose mostly 53.6 µM), for the others: at the top dose activity, negative = inhibition, most hits filed as inhibitors | 310,000 compounds, 3.5% hits | AID 2546, 2010;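 further: Gal4-VP16 expression switched on by copper sulfate through the metallothionein promoter; nearly all actives have a fitted effect of over 50% in size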
# * marks the source's active call; other numbers are inactive results; ? = inconclusive; nt = no result shown; [ ] = another dose, or the depositor's remark. This is a sample that favours compounds with a hit; in the whole collection about 6.4% have one here. The call rests on the fitted dose curve; in most records, active means well fitted curve in the direction sought with a large enough effect; inconclusive means small, poorly fitted or top-dose-only effect, or another doubt; inactive means no such curve, though single readings can be large; an effect the other way counts as inactive or inconclusive. On the % scale 0 is the no-effect control and ±100 the full control effect; potency means the concentration at half of the fitted maximal effect.
SMILES,RORgamma inh,KinaseGlo FLuc,Gal4-VP16 FLuc
COc1ccc(C2C3=C(CCCC3=O)Nc3nc(C(F)(F)F)nn32)cc1OC (centres undefined),4.5µM*,1%,-12%
Cc1nn(C)c(C(=O)Nc2ccc(Cn3cccn3)cc2)c1[N+](=O)[O-],-30%,-2%,-7%
C/C(=N\N=C(/N)SC1CC(=O)N(c2ccc(Cl)cc2)C1=O)c1cccs1 (centres undefined),13µM*,2%,?
O=C(Nc1ccccc1Cl)c1ccc(Cl)cc1Cl,28%,3%,9%
Cc1c(F)cccc1NC(=O)CCCCCC1NC(=O)NC1C (centres undefined),19%,-1%,-15%
COc1cccc(C=Nc2cc(C)cc(C)c2)c1O,-26%,-1%,-3%
Cc1c(C(=O)N2CCCCC2)c(S(=O)(=O)N2CCc3ccccc32)c(C)n1C,-4%,nt,-1%
Cc1ccnc(N(C(=O)Nc2ccccc2)C2=NCC(C)(C)S2)c1,11µM*,nt,?
O=C(Nc1ncc(Cc2ccccc2)s1)C1COc2ccccc2O1 (centres undefined),10µM*,-6%,2µM*
CN(C)S(=O)(=O)c1cccc(NC(=S)N/N=C/c2ccc(O)c(O)c2O)c1,?,nt,-20%
O=c1cc(Cl)c(-c2ccccc2)nn1Cc1ccc(Cl)cc1,-1%,nt,-2%
O=C1CCc2cc(S(=O)(=O)N3CCC(C(=O)NC4CCCC4)CC3)ccc2N1,-15%,-2%,6%
CN1CCN(S(=O)(=O)c2ccc(Oc3ccc(F)c(Cl)c3)nc2)CC1,-4%,1%,-11%
Cc1c(C(=O)N/N=C/c2cccnc2)sc(N)c1C#N,-25%,nt,?
COc1ccc(-c2nnc(SCC(=O)NCc3ccco3)o2)cc1,0.56µM*,-4%,?
CC(=O)CC1(OC(C)=O)C(=O)N(C)c2ccccc21 (centres undefined),6.3µM*,2%,14µM*
CC(=O)c1ccc(NC(=S)N2CCCC(CO)C2)cc1 (centres undefined),-43%,4%,-14%
O=C(Nc1ccccc1)NC1CCN(Cc2ccccc2)CC1,3%,0%,6%
NC(=S)Cc1ccccc1Cl,10µM*,nt,-26%
COC(=O)/C(=C/c1c[nH]c2ccccc12)[N+](=O)[O-],?,nt,20µM*
COc1ccccc1/C=C/C(=O)NCC(=O)N/N=C/c1cc(Br)ccc1OC,13µM*,-4%,-24%
C=C1C(=O)OC2C1CC/C(C)=C/CCC1(C)OC21 (centres undefined),4.5µM*,1%,4µM*
COCCNc1cc(-c2ccccc2C(F)(F)F)ncn1,-27%,-3%,-8%
S=c1[nH]nc(COc2ccccc2)n1/N=C/C=C/c1ccccc1,?,6%,4.5µM*
CCC1CCCCN1CCCNC(=O)CS(=O)(=O)Cc1nc(-c2cccc(OC)c2)oc1C (centres undefined),1%,nt,-23%
SMILES,RORgamma inh,KinaseGlo FLuc,Gal4-VP16 FLuc
COc1ccccc1-c1nn2c(-c3ccccc3Cl)nnc2s1,-16%,3%,2%
CC(C)c1ccc(NC(=O)[C@H]2CSCN2C(=O)[C@@H]2CCC(=O)N2)cc1,-2%,nt,-14%
C=CCn1c(C)cc(C(=O)CSc2nc3ccccc3c(=O)[nH]2)c1C,-16%,5%,?
COc1cc(C)c(NC(=O)Cc2ccsc2)cc1OC,3%,nt,0%
CC/C(=N\NC(=O)c1ccc2c(c1)OCO2)c1ccccc1,?,nt,1%
CCCOc1ccc(N2C(=O)CC(N(CCOC34CC5CC(CC(C5)C3)C4)C(C)=O)C2=O)cc1 (centres undefined),-24%,3%,-15%
O=[N+]([O-])c1ccc(N=Nc2c(Cl)cc(O)cc2Cl)cc1,?,nt,5µM*
COc1cc([C@H]2c3[nH]c4ccccc4c3C[C@H]3C(=O)N4[C@@H](c5cc(OC)c(OC)c(OC)c5)c5[nH]c6ccccc6c5C[C@H]4C(=O)N23)cc(OC)c1OC,?,2%,10µM*
CCOC(=O)C1=NNC2(c3ccc(Cl)cc3)C(=O)N(c3ccc(C)cc3)C(=O)C12 (centres undefined),4%,-3%,-15%
Cc1cccc(NC(=S)NC2CC3CCC(C2)N3Cc2ccco2)c1C (centres undefined),-44%,5%,-13%
CCCNc1c(NS(=O)(=O)c2ccc3c(c2)CCCC3)c(=O)oc2ccccc12,-21%,nt,1%
Cc1ccc(N(C(=O)c2csnn2)C(C(=O)NC2CCCC2)c2cccnc2)c(C)c1 (centres undefined),-1%,nt,3%
O=C(Nc1ccccn1)c1onc2c1CCCC2,6.3µM*,13µM*,8.9µM*
CCN(CC(=O)Nc1cc(Cl)ccc1C)C(=O)C1CCCCC1,-7%,1%,15%
CCCC(C(=O)NC(C)(C)CC)N(Cc1ccco1)C(=O)CNS(=O)(=O)c1ccccc1 (centres undefined),14%,nt,18%
COc1ccc(C(=O)NC(=S)Nc2nc(C)c(C(=O)N(C)C)s2)cc1,?,-4%,-5%
Oc1c(Cl)cc(Cl)cc1Sc1cc(Cl)cc(Cl)c1O,?,2%,13µM*
CCOc1ccccc1/C=N/Nc1ccnc(=O)[nH]1,-30%,nt,3%
CC(C)(C)Nc1nc(Cl)nc(NC(C)(C)C)n1,-14%,-1%,-6%
O=C(NC(=S)NCC1CCCO1)c1ccccc1Br (centres undefined),?,-3%,-17%
Cc1cc(OCC(=O)N(Cc2cccs2)C2CCS(=O)(=O)C2)ccc1Cl (centres undefined),30%,nt,-7%
O=C(Nc1ccc(S(=O)(=O)N2CCOCC2)cc1)c1ccc([N+](=O)[O-])o1,-11%,nt,?
COc1cccc(CNC(=S)Nc2ccc(Cl)cc2C)c1,6.3µM*,nt,6.3µM*
CC1(C)O[C@@H]2O[C@H]([C@@H]3COC(C)(C)O3)[C@H](N)[C@H]2O1,nt,-2%[7.66 µM],nt
CC(C)=CCC/C(C)=C/CO/N=C1/C[C@@H](O)[C@@H](O)[C@@H]2[C@@H]3C(=O)N(Cc4ccc5c(c4)OCO5)C(=O)[C@H]3CC[C@H]12,0%[10 µM],nt,-9%[10 µM]
SMILES,RORgamma inh,KinaseGlo FLuc,Gal4-VP16 FLuc
O=C(CN1C(=O)COc2ccccc21)NC1CCCC1,0%,nt,4%
COC(=O)NCc1ccc2c(c1)OCO2,-5%,-3%,-2%
Nc1cc2nsnc2cc1Br,13µM*,-1%,-10%
O=C(NCc1ccccc1F)C1CCCN(C(=O)NC2CCCCC2)C1 (centres undefined),3%,-2%,-14%
O=C(N/N=C/c1cc(Br)cc(Br)c1O)c1cccc(N2CCCC2=O)c1,3.5µM*,0%,10µM*
CN(Cc1nc(-c2cccnc2)no1)S(=O)(=O)c1ccc2ccccc2c1,24%,-3%,0%
COCC1CCN(C(=O)c2cc(COc3ccc4c(c3)CCCC4)on2)C1 (centres undefined),24%,nt,-12%
COc1ccc(N2CCN(C(=O)C3CCC(Cn4c(=S)[nH]c5ccccc5c4=O)CC3)CC2)cc1 (centres undefined),3.5µM*,1%,7.1µM*
Cc1ccc(N2CC(C(=O)N3CCCCC3)CC2=O)cc1C (centres undefined),2%,nt,3%

# Bioassay records (PubChem BioAssay)
